In PubChem BioAssay (NCATS):
Results filed as inconclusive are left out. Where a call stands in place of a potency, no number is given. The source made the active and inactive calls. The call rests on the fitted dose curve; in most records, active means well fitted curve in the direction sought with a large enough effect; inconclusive means small, poorly fitted or top-dose-only effect, or another doubt; inactive means no such curve, though single readings can be large; an effect the other way counts as inactive or inconclusive.

Assay: qHTS of pediatric cancer cell lines to identify multiple opportunities for drug repurposing: Primary screen for Rh41 cells (AID 1347108); further: nearly all actives have a fitted effect of over 70% in size
Settings: Rh41 rhabdomyosarcoma viability, CellTiter-Glo luminescence, 48 h; series mostly up to 46 µM
Outline: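 Cells plated at 500-1,000/well in growth medium, compounds added after 5 h. MIPE tested at 11 points (from 0.78 nM), NPC at 8 points (from 0.59 nM). CellTiter-Glo luminescence after 48 h; concentration-response curves from primary screen.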
Potency means the concentration at half of the fitted maximal effect.

Compound	Potency
CCOC(=O)CC(SP(=S)(OC)OC)C(=O)OCC (stereo unspecified)	inactive
Clc1ccc(C(c2ccc(Cl)cc2)C(Cl)(Cl)Cl)cc1	inactive
CC(C)(C)NCC(O)c1cc(Cl)c(N)c(C(F)(F)F)c1 (stereo unspecified)	inactive
CC[N+]1(CC)CCC(OC(=O)C(O)(c2ccccc2)c2ccccc2)C1 (stereo unspecified)	inactive
CC(=O)OCC1=C(C(=O)O)N2C(=O)[C@@H](N)[C@H]2SC1	inactive
c1ccc(N2CCNCC2)cc1	inactive
CCN(CCO)CCn1c(Cc2ccccc2)nc2c1c(=O)n(C)c(=O)n2C	inactive
C[C@]12CC[C@H]3[C@@H](CCC4=CC(=O)CC[C@@H]43)[C@@H]1CC[C@@H]2OC(=O)CCc1ccco1	inactive
c1ccc2c(c1)sc1ccccc12	inactive
CCCOC(=O)c1cncn1C(C)c1ccccc1 (stereo unspecified)	inactive
COc1ccc2c(c1OC)C(=O)O[C@H]2[C@@H]1c2cc3c(cc2CCN1C)OCO3	inactive
C[C@](O)(CS(=O)(=O)c1ccc(F)cc1)C(=O)Nc1ccc(C#N)c(C(F)(F)F)c1	2.96 µM (active)
O=P1(N(CCCl)CCCl)NCCCO1 (stereo unspecified)	inactive
Nc1ccccc1	inactive
O=C1c2ccccc2C(=O)C1C(=O)C(c1ccccc1)c1ccccc1	inactive
CN1CC[C@]23c4c5ccc(O)c4O[C@H]2[C@@H](O)CC[C@H]3[C@H]1C5	inactive
ClCCN1CCCC1	inactive
O=C(CCCN1CCC2(CC1)C(=O)NCN2c1ccccc1)c1ccc(F)cc1	inactive
Clc1ccccc1N1CCNCC1	inactive
NC(=O)CS(=O)C(c1ccccc1)c1ccccc1 (stereo unspecified)	inactive

Compound	Potency
O=[N+]([O-])O[C@H]1CO[C@H]2[C@@H]1OC[C@H]2O[N+](=O)[O-]	inactive
Clc1cccc(SC2CCNCC2)n1	inactive
CC(C)(N)Cc1ccccc1Cl	inactive
C[C@]12CC[C@H]3[C@@H](CC[C@@]45O[C@H]4C(O)=C(C#N)C[C@]35C)[C@H]1CC[C@H]2O	20.9 µM (active)
COc1cccc2c1C(=O)c1c(O)c3c(c(O)c1C2=O)C[C@@](O)(C(=O)CO)CC3OC1CC(N2CCOC(OC)C2)C(O)C(C)O1 (stereo partly specified)	0.0944 µM (active)
CCC(C)(C)c1ccc(O)cc1	inactive
C[C@]12CCC(=O)C=C1CC[C@@H]1[C@H]3CC[C@](C)(O)[C@@]3(C)CC[C@@H]12	38.9 µM (active)
CCC1(c2ccccc2)C(=O)N(COC)C(=O)N(COC)C1=O	inactive
CCC1(c2ccc(N)cc2)CCC(=O)NC1=O (stereo unspecified)	inactive
CC(C(=O)c1ccccc1)N(C)C (stereo unspecified)	inactive
C#C[C@]1(O)CC[C@H]2[C@@H]3CCC4=CC(=O)CC[C@]4(C)[C@H]3CC[C@@]21C	inactive
COP(=S)(OC)Oc1ccc(S(=O)(=O)N(C)C)cc1	inactive
C=C(C)[C@H]1CN[C@H](C(=O)O)[C@H]1CC(=O)O	inactive
C=CCN1C[C@H](C)N([C@H](c2ccc(C(=O)N(CC)CC)cc2)c2cccc(OC)c2)C[C@H]1C	inactive
COC1CC(=C(c2cccs2)c2cccs2)C[N+](C)(C)C1 (stereo unspecified)	inactive
O=C(O)CCCc1ccc(N(CCCl)CCCl)cc1	inactive
CCc1cc2c(s1)-n1c(C)nnc1CN=C2c1ccccc1Cl	inactive
CN1C(=O)COc2c(C(=O)NC3CN4CCC3CC4)cc(Cl)cc21 (stereo unspecified)	inactive
O=C1c2ccccc2C(=O)c2ccccc21	inactive

Assay: qHTS of pediatric cancer cell lines to identify multiple opportunities for drug repurposing: Confirmatory screen for SK-N-MC cells (AID 1347111);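 further: cells exposed to compound for 48 h before the readout; nearly all actives have a fitted effect of over 70% in size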
Settings: SK-N-MC cell viability; series mostly up to 45.9 µM
Source text: (§1) Drug repurposing or repositioning has been offered as a strategy for drug development in oncology programs. This approach has special potential for childhood cancers and other rare or orphan diseases, where the expected return on new drug development has been a disincentive to pharmaceuticals.
(§2) In this project we exploit the poly-pharmacology of drugs to discover new indications via phenotypic screening of a panel of 19 well-characterized cell lines derived from solid tumors seen in children and adolescents. The goal is to identify approved drugs with previously unrecognized anticancer properties that has the potential to reveal new mechanisms and biological processes involved in carcinogenesis or drug resistance. We employed a titration-based paradigm (quantitative high-throughput screening or qHTS), where all compounds were tested at multiple concentrations for their effect on cell viability. Concentration-response curves (CRCs) were derived directly from the primary screen, and both potency and efficacy values were used to identify compounds with robust bioactivity profiles. We screened the NIH Chemical Genomics Center (NCGC) Pharmaceutical Collection (NPC) and Mechanism Interrogation Plate (MIPE) small molecule collections of approved and investigational compounds against these cell lines; and measured metabolically active cells after 48 hours of compound treatment as a proxy for cell viability.
(§3) Assay Submitter: Nathalia J. Martinez, National Center for Advancing Translational Sciences, National Institutes of Health, Rockville, MD, USA; email: natalia.martinez@nih.gov
(§4) [1] Shen, M et al. Quantitative high-throughput phenotypic screening of pediatric cancer cell lines identifies multiple opportunities for drug repurposing. Oncotarget 2017 Dec 19;9(4):4758-4772. PMID 29435139.
(§5) The cells were obtained from University of North Carolina (UNC), Pediatric Preclinical Testing Program (PPT), and Coriell Institute (CI).
(§6) qHTS cell viability assay:
(§7) Cells were assayed in growth media at a density of 500-1,000 cells/well. Five microliters of cells were dispensed into 1,536-well, white, solid-bottom, TC-treated plates (Greiner Bio One) using a multidrop dispenser and incubated at 37 degrees C, 5% CO2, under a humidified atmosphere for 5 hours. Twenty-three nanoliters of compounds and controls (neutral control DMSO or positive control bortezomib at final concentration of 2.3 µM) were subsequently transferred by Kalypsys pintool. For primary screens, the MIPE collection was tested at 11-point dilutions (final concentrations range from 0.78 nM to 46 µM) and the NPC collection at 8-point dilutions (final concentrations range from 0.59nM to 46 µM). Compounds tested in follow-up screens were assayed at 11-point dilutions. Cells were incubated for 48 hours, followed by addition of 3 uL of CellTiter-Glo (Promega). After a 15 min incubation at room temperature, samples were analyzed for luminescence intensity using a ViewLux High-throughput CCD imager equipped with clear filters.

Compound	Potency
C[C@](O)(CS(=O)(=O)c1ccc(F)cc1)C(=O)Nc1ccc(C#N)c(C(F)(F)F)c1	inactive
O=P1(N(CCCl)CCCl)NCCCO1 (stereo unspecified)	inactive
COc1cccc2c1C(=O)c1c(O)c3c(c(O)c1C2=O)C[C@@](O)(C(=O)CO)CC3OC1CC(N2CCOC(OC)C2)C(O)C(C)O1 (stereo partly specified)	0.0037 µM (active)
O=C(O)CCCc1ccc(N(CCCl)CCCl)cc1	23.3 µM (active)

Assay: qHTS of pediatric cancer cell lines to identify multiple opportunities for drug repurposing: Confirmatory screen for BT-12 cells (AID 1347112); further: nearly all actives have a fitted effect of over 55% in size
Settings: BT-12 rhabdoid tumor cells, viability; series mostly up to 45.9 µM
Outline: (§8)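 Viability after 48 h compound treatment at 37C, 500-1,000 cells/well, read as ATP luminescence with CellTiter-Glo. Primary screens used 11-point (MIPE, 0.78 nM-46 µM) or 8-point (NPC, 0.59 nM-46 µM) final concentrations; follow-up screens used 11-point dilutions.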

Compound	Potency
C[C@](O)(CS(=O)(=O)c1ccc(F)cc1)C(=O)Nc1ccc(C#N)c(C(F)(F)F)c1	inactive
O=P1(N(CCCl)CCCl)NCCCO1 (stereo unspecified)	inactive
COc1cccc2c1C(=O)c1c(O)c3c(c(O)c1C2=O)C[C@@](O)(C(=O)CO)CC3OC1CC(N2CCOC(OC)C2)C(O)C(C)O1 (stereo partly specified)	0.0465 µM (active)
O=C(O)CCCc1ccc(N(CCCl)CCCl)cc1	inactive

Assay: qHTS of pediatric cancer cell lines to identify multiple opportunities for drug repurposing: Confirmatory screen for NB-EBc1 cells (AID 1347115);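 further: cells exposed to compound for 48 h before the viability read; nearly all actives have a fitted effect of over 45% in size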
Settings: NB-EBc1 neuroblastoma cells, viability (cytotoxicity); series mostly up to 45.9 µM
Source text: as §1, §2, §3, §4, §5, §6
as §7, with “0.59 nM” for “0.59nM”, “µL” for “uL”

Compound	Potency
C[C@](O)(CS(=O)(=O)c1ccc(F)cc1)C(=O)Nc1ccc(C#N)c(C(F)(F)F)c1	inactive
O=P1(N(CCCl)CCCl)NCCCO1 (stereo unspecified)	inactive
O=C(O)CCCc1ccc(N(CCCl)CCCl)cc1	9.27 µM (active)

Assay: qHTS of pediatric cancer cell lines to identify multiple opportunities for drug repurposing: Confirmatory screen for BT-37 cells (AID 1347117);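 further: viability measured after 48 h of compound exposure; nearly all actives have a fitted effect of over 55% in size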
Settings: BT-37 pediatric cancer cells, viability; series mostly up to 45.9 µM
Outline: as §8

Compound	Potency
C[C@](O)(CS(=O)(=O)c1ccc(F)cc1)C(=O)Nc1ccc(C#N)c(C(F)(F)F)c1	inactive
O=P1(N(CCCl)CCCl)NCCCO1 (stereo unspecified)	inactive
COc1cccc2c1C(=O)c1c(O)c3c(c(O)c1C2=O)C[C@@](O)(C(=O)CO)CC3OC1CC(N2CCOC(OC)C2)C(O)C(C)O1 (stereo partly specified)	0.0066 µM (active)

Assay: qHTS of pediatric cancer cell lines to identify multiple opportunities for drug repurposing: Confirmatory screen for TC32 cells (AID 1347118);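 further: cells exposed to compound for 48 h before the read; nearly all actives have a fitted effect of over 65% in size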
Settings: TC32 Ewing sarcoma cells viability qHTS; series mostly up to 45.9 µM
Outline: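 Luminescent CellTiter-Glo read-out of metabolically active TC32 cells after 48 h compound exposure. Primary: MIPE 11-point, 0.78 nM–46 µM; NPC 8-point, 0.59 nM–46 µM. Confirmatory: 11-point dilutions.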

Compound	Potency
C[C@](O)(CS(=O)(=O)c1ccc(F)cc1)C(=O)Nc1ccc(C#N)c(C(F)(F)F)c1	inactive
O=P1(N(CCCl)CCCl)NCCCO1 (stereo unspecified)	inactive
COc1cccc2c1C(=O)c1c(O)c3c(c(O)c1C2=O)C[C@@](O)(C(=O)CO)CC3OC1CC(N2CCOC(OC)C2)C(O)C(C)O1 (stereo partly specified)	0.0059 µM (active)
